# This excerpt belongs to a sample that is enriched for hits.
# HIV RNase H inh-1 = HIV-1 RT RNase H inhibitors, primary screen, biochemical, fluorescence; 1.9% of 65,000 active; AID 565, 2006; inhibition, % at 10 µM; RT-RNase H RNA/DNA duplex cleavage; Gag-Pol polyprotein (Human immunodeficiency virus type 1 group M subtype B (isolate …; in the data active = inhibition above about 50%
# RmlC RmlD mix = RmlC and RmlD coupled enzyme inhibitors, primary screen, biochemical, 384-well, compound mixtures, retest. AID 1532, 2009. RmlC/RmlD coupled enzyme inhibition, 384-well mixture HTS. inhibition, % at 5.5 µM. 0.39% of 110,000 active; in the data active = inhibition above about 30%, passing the limit was not always enough; inconclusive = no clear call, values can overlap the other calls
# HIV RNase H inh-2 = HIV-1 RT RNase H inhibitors, retest, confirmation, biochemical; shares compounds with HIV RNase H inh-1; Recombinant RT RNase H, fluorescent RNA/DNA duplex cleavage; inhibition, % at 10 µM; 39% of 1,000 active; AID 651, 2007; in the data active = inhibition above about 48%; inconclusive = no clear call, values can overlap the other calls
# An asterisk follows results filed as active; ? = inconclusive; . = not tested or not shown.
SMILES,HIV RNase H inh-1,RmlC RmlD mix,HIV RNase H inh-2
CCOC(=O)N(CC)c1ccc(C(O)(C(=O)OC)C(F)(F)F)cc1 (configuration not stated),-8.1,15.2,.
O=c1[nH]c(=O)n(-c2ccc(F)cc2)c(O)c1C=Nc1ccccc1N1CCCC1,73.8*,43.3,61.5*
CC(=O)C1=C(C)NC(SCC(N)=O)=C(C#N)C1c1cccnc1 (configuration not stated),61.5*,23.1,40.5
COc1ccc(/C=N/c2oc(-c3ccccc3)cc2C#N)cc1,.,1.4,.
Nc1c(C(=O)NCC2CCCO2)sc(=S)n1-c1ccccc1 (configuration not stated),83.9*,-2.6,?
O=C1C(SC(F)(F)C(F)F)=C(C(F)(F)F)OC2C3C=CC(C3)C12 (configuration not stated),-1.9,-14.4,.
NC(=O)c1ccsc1NC(=O)CN1C(=O)C2CC=CCC2C1=O (configuration not stated),-2.7,-5.9,.
CCCSc1nc2c(c(=O)[nH]c(=O)n2C)n1Cc1ccc(C)cc1,4.8,19.3,.
CCN(CC)c1ccc(N=Cc2c(O)n(CCC3=CCCCC3)c(=O)[nH]c2=O)cc1,17.5,2.5,.
CCOc1ccc(N2Cc3ccccc3C2)cc1,72.5*,-7.7,60.7*
Cc1cccc(N2CCN(C(=O)Cn3sc4nc(C)cc(C)c4c3=O)CC2C)c1 (configuration not stated),93.4*,-2.8,56.0*
Clc1ccc(/C=N/Nc2nn[nH]n2)cc1,.,-5.4,.
CC(=O)C1=C(C)N=c2s/c(=C/c3ccc4c(c3)OCO4)c(=O)n2C1c1ccc(N(C)C)cc1 (configuration not stated),45.1,.,.
c1ccc2c(c1)OCC(c1nnc3sc(-c4ccc5c(c4)OCO5)nn13)O2 (configuration not stated),84.9*,11.4,68.6*
Cc1cc(C)c(NC(=O)CCCN2CCN(C)CC2)c(C)c1,1.7,6.7,.
Cc1ccc2cc3cc(C(=O)NCCC(C)C)oc3nc2c1,-2.2,.,.
CC(NC(=O)c1ccc(CS(=O)(=O)c2ccc(Cl)cc2)o1)c1ccc2c(c1)OCCO2 (configuration not stated),.,-2.4,.
COc1ccc(-c2cc(C(F)(F)F)n3nc(C(=O)NCc4ccco4)c(Cl)c3n2)cc1,.,-25.9,.
COc1cc(-c2nn3c(COc4ccccc4)nnc3s2)cc(OC)c1OC,71.1*,-21.6,29.3
CCOC(=O)Cc1csc(-n2sc3ccccc3c2=O)n1,97.2*,0.0,67.0*
Cc1cc(NS(=O)(=O)c2ccccc2)c(C)c(Cl)c1O,79.8*,20.6,-6.1
COc1ccc(Cc2nc(-c3cccs3)no2)cc1OC,71.7*,3.3,11.5
O=c1cc(CN2CCN(c3ccccc3)CC2)c2c(ccc3ccccc32)o1,4.1,11.0,.
COc1ccc(CC2NCCC3=CC(=O)CCC32)cc1O (configuration not stated),.,-13.1,.
Cc1ccccc1C(=O)Nc1nncs1,.,5.9,.
SMILES,HIV RNase H inh-1,RmlC RmlD mix,HIV RNase H inh-2
CCOC(=O)N1CCN(C(=O)c2cnn3c(C(F)F)cc(-c4ccc(C)cc4)nc23)CC1,-10.3,42.7,.
Cc1ccc(OCC(=O)Nc2cccc(C)n2)c(C)c1,-27.3,4.6,.
Oc1ccccc1NCC(O)Cn1ccc2ccccc21 (configuration not stated),77.7*,-14.0,28.7
C=CCN1C(=O)C2C(C(=O)NC)C3C=CC2(O3)C1C(=O)NCc1ccc(OC)cc1 (configuration not stated),-5.8,-11.5,.
CC(C)(C)n1nnnc1C(c1cc2cc3c(cc2[nH]c1=O)OCCO3)N1CCSCC1 (configuration not stated),4.2,21.3,.
Nc1nc(-c2ccco2)c(-c2ccco2)s1,-5.6,-13.6,.
COc1cc(C(=O)OCC(=O)c2c[nH]c3ccccc23)ccc1OCC(=O)N1CCOCC1,-1.6,-18.4,.
CCOC(=O)c1cc(-c2nnc(-c3ccc(Cl)cc3)o2)c(C)nc1C,9.8,-5.7,.
COc1ccc2nc(N3CCC(C)CC3)c(C#N)cc2c1,-19.7,1.7,.
CCSc1nnc(NC(=O)c2csc3c2CCCC3)s1,62.5*,6.1,?
CN(C(=O)COC(=O)c1ccc2c(c1)NC(=O)CS2)C1CCS(=O)(=O)C1 (configuration not stated),.,-5.9,.
Fc1ccc(-n2[nH]nnc2=S)cc1N1CCCC1,63.4*,-4.7,-6.1
O=C1CC2CS(=O)(=O)CC2N1c1ccc(Oc2ccccc2)cc1 (configuration not stated),-1.3,0.1,.
CCOC(=O)CN1C(=O)N(CC)C(C)=C(C(=O)OC)[C@@H]1c1ccccc1,.,16.1,.
CCCCn1c(O)c(C=NC2CCCCC2N)c(=O)[nH]c1=O (configuration not stated),-4.1,-10.8,.
Cc1ccccc1NC(=O)c1c(O)c2cccc3c2n(c1=O)CC3,52.5*,.,97.3*
CC1CC(C)CN(C(=O)CSc2nnc(-c3ccc(F)cc3)o2)C1 (configuration not stated),82.0*,-6.9,-5.1
Cc1nc2sc(C(=O)O)c(N)c2c2c1COC(C)(C)C2,8.7,4.7,.
O=C1C2C3C=CC(C3)C2C(=O)N1CNc1ccccn1 (configuration not stated),.,9.4,.

# Screening results: PubChem, several laboratories
